Experimental data from PubChem BioAssay AID2205 (University of Pittsburgh Molecular Library Screening Center, 2009).
About 1,600 (0.8%) of roughly 200,000 compounds were called active.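 How the source made its calls: active means plate Z-score above 3 for both tubulin-high and condensed-nucleus cell shares, with cell loss under 80%, at 10 µM; inactive means the rest, inconclusive results apart.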 This excerpt belongs to a sample that is enriched for actives.

Assay: tubulin staining increase by stabilizing compounds – imaging, high-content imaging, primary screen (AID 2205);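 on % tubulin-high responders: anti alpha tubulin signal scored within the nucleus-defined area of each cell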;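 on toxicity: 0% = mean cell density of plate MIN control wells and 100% = no cells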
Conditions: HeLa tubulin immunostaining HCS, 24 h, at 10 µM; % Hoechst-high responders: measured here: nuclear condensation Hoechst responders, stronger effect = higher value, share of cells brighter than vehicle mean+2SD; % tubulin-high responders: stronger effect = higher value, share of cells brighter than vehicle mean+2SD; toxicity: measured here: cytotoxicity by cell density

Compound	% Hoechst-high responders [%]	% tubulin-high responders	toxicity [%]
COc1ccc(/C=C/C(=O)Nc2ccc3c(c2)OCCO3)cc1OC	1.93	1.43% (inactive)	9.72
COC(=O)C1=C(C)OC(N)=C(C#N)C1c1cc(OC)ccc1OC (stereo not drawn)	4.1	4.68% (inactive)	10.9
N/C(=N\OS(=O)(=O)c1cccc([N+](=O)[O-])c1)c1ccncc1	2	1.6% (inactive)	1.69
O=C(NN=C1CCC(=NNC(=O)c2cccnc2)CC1)c1cccnc1	2.04	1.75% (inactive)	6.55
CCOC(=O)/C(=C\c1ccc([N+](=O)[O-])cc1)C(=O)c1cc(C(C)=O)c(Nc2ccccc2)s1	6.43	24.7% (active)	66.1
CC(Sc1nnc2c(n1)C1CCC2(C)C1(C)C)C(=O)Nc1ccccc1 (stereo not drawn)	3	3.52% (inactive)	9.4
Cc1cc2cc3c(cc2nc1SCC(=O)Nc1c(C)cccc1C)CCC3	34.5	47% (active)	36.2
CCOC(=O)c1cnc2ccc(F)cc2c1Nc1ccc2c(c1)OCCO2	3.26	2.38% (inactive)	9.58
CCc1nc2ccccc2c(C(=O)NCc2ccc(OC)cc2)c1C	2.73	2.02% (inactive)	5.3
O=C(COC(=O)/C=C/c1nc2ccccc2s1)Nc1ccccc1Oc1ccccc1	2.41	2.82% (inactive)	3.33
CN(NC(=O)c1ccccc1F)c1nc(C(F)(F)F)nc2ccccc12	59.1	12.1% (active)	32.2
O=c1[nH]n(-c2ccc([N+](=O)[O-])cc2)c(=O)c2ccccc12	1.89	3.4% (inactive)	9.65
Cc1ccc(S(=O)(=O)N(C)C2(C)CCS(=O)(=O)C2)cc1 (stereo not drawn)	1.21	1.1% (inactive)	7.98
COc1ccc(C(=O)NC(=S)Nc2ccc(N3CCCC3)cc2)cc1OC	1.47	1.79% (inactive)	9.06
Cc1nnc(NC(=O)CSc2nccn2-c2cccc(C)c2C)s1	21	19.7% (active)	64.4
CN1CCN(C(=O)/C(=C\c2ccc3c(c2)OCO3)NC(=O)c2cccs2)CC1	1.07	1.67% (inactive)	6.65
CCC(=O)/C=C1\Sc2ccccc2N1CC	0.853	4.83% (inactive)	6.64
Cc1c(/C=N\NC(=O)c2cc3ccccc3o2)c2ccccc2n1C	21.2	38.7% (active)	75.1
Cc1cc(NC(=O)CSc2nnc(Nc3ccccc3F)s2)no1	2.66	2.72% (inactive)	6.41
Cc1nn(CC2CC2)c(=O)n1N(C)c1ncc(C(F)(F)F)cc1Cl	3.3	5.71% (inactive)	3.78
Cc1ccc2nc(-c3ccncc3)cc(C(=O)Nc3ccc4c(c3)OCCO4)c2c1	4.59	3.49% (inactive)	10
Cc1ccc(-c2cc(=O)c3ccc(Cl)cc3[nH]2)cc1	1.34	2.15% (inactive)	1.49
CC1=C(C(=O)OCc2ccccc2)C(c2ccco2)n2ncnc2N1 (stereo not drawn)	2.47	2.96% (inactive)	10.1
O=C(c1cc(=O)c2ccccc2o1)N1CCN(c2ccccc2)CC1	2.26	4.68% (inactive)	10.7

Compound	% Hoechst-high responders [%]	% tubulin-high responders	toxicity [%]
CCOC(=O)c1c(C)[nH]c(C(=O)COc2ccc3c(c2)OCO3)c1C	3.29	2.42% (inactive)	11.4
O=C(CCNS(=O)(=O)c1ccc(Br)s1)NCc1ccccc1Cl	1.95	0.853% (inactive)	9.73
CCOc1cccc(-c2nnc3sc(COc4ccc(OC)cc4)nn23)c1	1.53	1.43% (inactive)	2.39
CSc1nc(N(C)NC(=O)c2cccc(C)c2)c2ccccc2n1	33.9	13.4% (inactive)	39.2
CCOc1cc(/C=C(\C#N)c2nc(-c3cccs3)c(NC(C)=O)s2)ccc1O	49.3	16.7% (active)	32.4
Cc1ccc(S(=O)(=O)CCC(=O)OCc2ccccc2)cc1	1.72	4.05% (inactive)	4.99
C=CCOC(=O)C1=C(C)NC(SCC(=O)OCC)=C(C#N)C1c1ccc(C)cc1 (stereo not drawn)	1.55	2.42% (inactive)	8.87
Cc1ccc(-n2c(C)cc(C(=O)CSc3nnc4ccccn34)c2C)cc1	2.88	3.52% (inactive)	5.15
O=C(N/N=C/c1coc2ccccc2c1=O)c1cc2ccccc2o1	2.07	3.76% (inactive)	5.72
Cc1[nH]n(-c2ccccc2)c(=O)c1/C=N/NC(=O)c1ccoc1C	1.51	1.79% (inactive)	2.88
COc1ccc(CN(C)C(C)C(=O)NC2CCCc3ccccc32)cc1 (stereo not drawn)	4.92	11.4% (active)	14
CCOc1ccc(NS(=O)(=O)c2ccc(C)c(C(N)=O)c2)cc1	2.61	1.97% (inactive)	4.14
CC1Cc2ccccc2N1S(=O)(=O)c1c(N)n(C)c(=O)n(C)c1=O (stereo not drawn)	3.17	3.06% (inactive)	7.69
COc1cccc(OC)c1C(=O)Nc1ccc(N2CCCCC2)cc1	2.3	2.03% (inactive)	6.37
CCN(CC)c1ccc(NC(=O)c2ccc(Cl)nc2)cc1	27	43% (active)	38.6
COc1ccccc1C(c1nnnn1CC1CCCO1)N1CCN(c2ccccc2)CC1 (stereo not drawn)	1.03	3.39% (inactive)	0.528
O=S(=O)(c1ccc(F)cc1)N1CCN(C(=S)NCc2ccco2)CC1	3.02	4.87% (inactive)	5.01
COc1ccc(C2=NN(C(=O)CCC(=O)O)C(c3cccs3)C2)cc1OC (stereo not drawn)	0.575	2.36% (inactive)	4.5
COc1ccccc1-n1c(CNC(=O)c2ccccc2)nnc1SCC(=O)Nc1nnc(C)s1	1.91	2.83% (inactive)	6.55
NS(=O)(=O)c1ccc(NC(=O)COC(=O)c2ccc(Cl)nc2)cc1	1.74	3.68% (inactive)	9.84
C/C(=N\NC(=O)c1ccccc1C)c1ccc(N2CCOCC2)cc1	0.821	1.28% (inactive)	5.09
CCOc1cc(NS(=O)(=O)c2ccc(OC)cc2)c(OCC)cc1NC(C)=O	0.933	2.92% (inactive)	3.17
CCN(CC)C(=O)C(=O)c1cn(CC(=O)NCc2ccc3c(c2)OCO3)c2ccccc12	2.88	3.53% (inactive)	7.75
COc1ccc(-n2nnnc2-c2nc3ccccc3s2)cc1	2.51	4.84% (inactive)	1.66

Compound	% Hoechst-high responders [%]	% tubulin-high responders	toxicity [%]
CCOC(=O)CSC1=C(C#N)C(c2ccco2)C(C(=O)OCc2ccccc2)=C(C)N1 (stereo not drawn)	31.7	50.8% (active)	30
O=C(CSc1ccccn1)Nc1nc2c(ccc3ccccc32)s1	1.64	2.26% (inactive)	7.1
CCc1ccc(NC(=O)CC2C(=O)NCCN2C(=S)Nc2ccccc2)cc1 (stereo not drawn)	3	3.9% (inactive)	11.2
CCOc1cccc(-n2nnnc2-c2ccc(OC)cc2)c1	43.4	37.6% (active)	41.8
Cc1ccc(NC(=O)CC2S/C(=N/N=C3\CCCc4ccccc43)NC2=O)cc1 (stereo not drawn)	2.08	1.84% (inactive)	8.37
O=C(Nc1ccon1)c1sc2ccccc2c1Cl	2.6	2.29% (inactive)	5.2
CCCc1nc2c(c(=O)c3ccccc3n2C)c(=O)n1C1CCCCCC1	3.07	3.44% (inactive)	9.47
COC(=O)CNC(=O)c1ccccc1F	1.58	0.975% (inactive)	9.24
COC(=O)CSC1=C(C#N)C(c2ccccc2OC)C(C(=O)OC)C(=O)N1 (stereo not drawn)	1.9	3.79% (inactive)	6.69
COc1ccc(C2C(C#N)=C(N)Oc3cc(N)ccc32)cc1OC (stereo not drawn)	17.3	44.5% (active)	68
CCc1ccc(-n2c(=S)sc3c(=O)n(-c4ccccc4OC)c(=S)[nH]c32)cc1	2.26	4.15% (inactive)	6.79
O=C(Cn1nnc(-c2ccccc2)n1)N/N=C/c1ccc(-c2ccc(Cl)cc2)o1	2.75	3.12% (inactive)	5.19
COc1ccc(NC(C(=O)Nc2cccc(C(C)=O)c2)c2ccccc2)cc1 (stereo not drawn)	4.94	2.7% (inactive)	7.43
Cc1ccc(C(=O)NC(=S)Nc2ccccc2C)cc1	1.22	1.11% (inactive)	8.22
CCCCn1c(N)c(N(CC)C(=O)/C=C/c2ccco2)c(=O)[nH]c1=O	2.6	6.6% (inactive)	4.9
Fc1c(F)c(C(F)(F)F)c(F)c(F)c1N1CCN(c2ccc3nnc(C(F)(F)F)n3n2)CC1	7.05	6.71% (active)	8.52
COC(=O)C1C(=O)NCC1c1ccc(C)cc1 (stereo not drawn)	1.21	1.21% (inactive)	6.65
CC(=O)c1ccc(Oc2cc(C)nc(-n3nc(C)cc3C)n2)cc1	57.9	17.9% (active)	18.9
C=CCn1c(CC(=O)Nc2cccc(OC)c2)nnc1SCC(=O)NC1CCCCC1	1.48	3.27% (inactive)	1.42
COc1ccc(C(=O)N2CCc3cc(OC)c(OC)cc3C2c2cccc([N+](=O)[O-])c2)cc1 (stereo not drawn)	33.6	45.1% (active)	30.8
O=C1CC(=O)Nc2cc(S(=O)(=O)N3CCN(c4cccc(C(F)(F)F)c4)CC3)ccc2N1	10.2	22.1% (active)	36.8
COc1ccc(C(=O)n2nc(-c3ccc(Cl)cc3)nc2N)cc1OC	2.89	4.28% (inactive)	4.28
S=C(NCc1ccc2c(c1)OCO2)NCc1ccco1	2	2.06% (inactive)	3.56
